# Experimental data as given in PubChem BioAssay (Tox21).
# Records with an inconclusive call do not appear. A call without a number means that no potency is given here. Unmarked numbers belong to inactive results. Calls of active or inactive are those of the source. The call rests on the fitted dose curve; in most records, active means well fitted curve in the direction sought with a large enough effect in the repeat runs; inconclusive means weak or mixed curves; inactive means no such curve, though single readings can be large; an effect the other way counts as inactive or inconclusive.
# Assays:
# [1] = qHTS assay to identify small molecule agonists of the RXR signaling pathway - cell viability counter screen (AID 1159529);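 further: HEK 293T cells carrying an RXR-alpha UAS beta-lactamase reporter; series mostly up to about 77 µM; nearly all actives have a fitted effect of over 50% in size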
# Procedure, shortened: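 Same-well viability check after the LiveBLAzer FRET read: CellTiter-Glo added, luminescence measured after 30 min at room temperature. Reporter HEK 293T cells had been treated with compounds for 16 hr following a 5 hr preincubation.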
# [2] = qHTS assay to identify small molecule antagonists of the retinoid acid receptor (RAR) signaling pathway - cell viability counter screen (AID 1159551); further: nearly all actives have a fitted effect of over 35% in size
# Procedure, shortened: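 C3RL4 cells were seeded overnight at 37 C, then treated with compounds plus 1 uM (final) retinol for 6 h at 37 C. Viability was read as ATP by CellTiter-Glo luminescence after 30 min at room temperature.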
# [3] = qHTS assay to identify small molecule agonists of the retinoic acid receptor (RAR) signaling pathway (AID 1159553); further: potency means the concentration at half of the fitted maximal effect
# Procedure, shortened: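 C3RL4 cells carrying a RARE luciferase reporter were plated overnight at 37 C, then exposed to compounds in DMSO for 6 hr at 37 C and 5% CO2. Luminescence was read 30 min after luciferase reagent addition at room temperature.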
# [4] = qHTS assay to identify small molecule antagonists of the estrogen related receptor (ERR) signaling pathway from Tox21 library - cell viability counter screen (AID 1224834); further: nearly all actives have a fitted effect of over 30% in size
# Procedure, shortened: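 ERR reporter cells were plated 6 h before compound addition, then exposed to test compounds in DMSO for 17.5 h at 37 C. Viability was read as CellTiter-Fluor fluorescence after a 30-minute incubation at 37 C.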
# [5] = molecular target: Luciferin 4-monooxygenase (Photinus pyralis) (UniProt P08659); assay: qHTS assay to identify small molecule inhibitors of firefly luciferase (AID 1224835); further: nearly all actives have a fitted effect of over 25% in size; further: potency means the concentration at half of the fitted maximal effect; on activity change, negative = inhibition: series mostly up to about 120 µM
# Procedure, shortened: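 Inhibition of purified Photinus luciferase is measured by luminescence. Substrate levels (D-luciferin, ATP) sit at their KM values. Each compound is tested in a concentration series.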
# [6] = qHTS assay to identify small molecule agonists of the constitutive androstane receptor (CAR) signaling pathway - cell viability counter screen (AID 1224836); further: series mostly up to about 92 µM; nearly all actives have a fitted effect of over 45% in size
# Procedure, shortened: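 Compound titrations (15 concentrations) went onto HepG2-CYP2B6-hCAR cells 4 h after seeding, alongside PK11195 at a final 0.75 uM; a 23 h, 37 C/5% CO2 incubation preceded CellTiter-Fluor viability measurement.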
# [7] = qHTS assay to identify small molecule antagonists of the constitutive androstane receptor (CAR) signaling pathway - cell viability counter screen (AID 1224837); further: series mostly up to about 92 µM; nearly all actives have a fitted effect of over 45% in size
# Procedure, shortened: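 HepG2 cells stably expressing hCAR and a CYP2B6-2.2kb reporter were plated and pre-incubated 4 hr at 37 C/5% CO2, then given compounds at 15 concentrations plus 50 nM CITCO (final). After 23 hr, viability was read by CellTiter-Fluor fluorescence.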
# [8] = qHTS assay to identify small molecule antagonists of the retinoic acid receptor (RAR) signaling pathway (AID 1159552; further: nearly all actives have a fitted effect of over 50% in size)
# Procedure, shortened: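 Readout: luciferase luminescence, 30 min post-reagent at RT. Setup: C3RL4 RARE reporter cells, compounds plus retinol 1 uM final, 6 hr incubation at 37 C and 5% CO2.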
# [9] = molecular target: Nuclear receptor subfamily 1 group I member 3 (Homo sapiens) (UniProt Q14994); assay: qHTS assay to identify small molecule antagonists of the constitutive androstane receptor (CAR) signaling pathway (AID 1224838); further: nearly all actives have a fitted effect of over 40% in size
# Procedure, shortened: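 HepG2 cells stably co-transfected with hCAR and a CYP2B6-2.2kb luciferase reporter were seeded 4 h before compound addition at 15 concentrations. Cells were stimulated with 50 nM CITCO (final) for 24 h at 37 C; luciferase luminescence was then read.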
# [10] = molecular target: Nuclear receptor subfamily 1 group I member 3 (Homo sapiens) (UniProt Q14994); assay: qHTS assay to identify small molecule agonists of the constitutive androstane receptor (CAR) signaling pathway (AID 1224839); further: nearly all actives have a fitted effect of over 15% in size; further: potency means the concentration at half of the fitted maximal effect
# Procedure, shortened: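 In this screen, CAR-driven CYP2B6 promoter activity is measured by luminescence in HepG2-CYP2B6-hCAR cells after 24 h with test compounds and 0.75 uM PK11195 (final concentration).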
# Sequence of Luciferin 4-monooxygenase (Photinus pyralis) (P08659 whole entry, looked up): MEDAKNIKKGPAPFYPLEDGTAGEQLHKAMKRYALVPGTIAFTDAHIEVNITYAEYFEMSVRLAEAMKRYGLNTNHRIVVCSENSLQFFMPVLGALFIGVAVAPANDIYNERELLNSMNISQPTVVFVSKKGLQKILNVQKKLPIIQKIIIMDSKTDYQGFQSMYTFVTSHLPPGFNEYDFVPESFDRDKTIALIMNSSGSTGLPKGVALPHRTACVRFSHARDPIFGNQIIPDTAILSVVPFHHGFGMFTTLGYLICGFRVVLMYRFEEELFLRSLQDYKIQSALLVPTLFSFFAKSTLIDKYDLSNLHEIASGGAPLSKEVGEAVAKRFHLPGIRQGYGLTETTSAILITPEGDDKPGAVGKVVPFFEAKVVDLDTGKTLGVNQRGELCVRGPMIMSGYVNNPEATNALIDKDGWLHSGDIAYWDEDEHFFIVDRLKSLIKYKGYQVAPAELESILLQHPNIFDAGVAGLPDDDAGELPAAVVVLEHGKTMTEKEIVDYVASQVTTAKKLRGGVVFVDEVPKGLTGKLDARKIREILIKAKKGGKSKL
# Sequence of Nuclear receptor subfamily 1 group I member 3 (Homo sapiens) (Q14994 whole entry, looked up): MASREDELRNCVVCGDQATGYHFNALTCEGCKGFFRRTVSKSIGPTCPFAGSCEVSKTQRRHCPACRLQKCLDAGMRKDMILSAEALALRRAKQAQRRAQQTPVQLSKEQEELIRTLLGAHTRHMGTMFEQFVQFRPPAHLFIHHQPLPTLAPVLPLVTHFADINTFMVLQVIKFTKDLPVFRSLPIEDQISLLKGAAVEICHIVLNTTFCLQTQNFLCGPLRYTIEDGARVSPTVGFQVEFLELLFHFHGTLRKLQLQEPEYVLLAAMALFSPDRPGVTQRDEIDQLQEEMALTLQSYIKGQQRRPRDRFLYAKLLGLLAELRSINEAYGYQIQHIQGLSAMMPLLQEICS
smiles,measurement,setting,value
O=C(OOC(=O)c1ccccc1)c1ccccc1,Potency,[1],inactive
same,outcome,[2],inactive
same,Potency,[3],inactive
same,outcome,[4],inactive
same,Potency,[5],inactive
same,outcome,[6],inactive
same,outcome,[7],inactive
O=c1[nH]c(=O)c2cn[nH]c2[nH]1,Potency,[1],inactive
same,outcome,[2],inactive
same,outcome,[8],inactive
same,Potency,[5],inactive
same,outcome,[6],inactive
same,outcome,[7],inactive
same,outcome,[9],inactive
same,Potency,[10],inactive
COc1cc2nc(N3CCN(C(=O)C4CCCO4)CC3)nc(N)c2cc1OC (configuration not stated),Potency,[1],inactive
same,outcome,[2],inactive
same,outcome,[8],inactive
same,outcome,[4],inactive
same,Potency,[5],17.4 µM (active)
same,outcome,[7],inactive
same,outcome,[9],inactive
same,Potency,[10],inactive
O=c1c(O)c(O)c1=O,Potency,[1],inactive
same,outcome,[2],inactive
same,Potency,[3],inactive
same,outcome,[4],inactive
same,Potency,[5],inactive
same,outcome,[6],inactive
same,outcome,[7],inactive
same,outcome,[9],inactive
same,Potency,[10],inactive
CC(CN1CC(=O)NC(=O)C1)N1CC(=O)NC(=O)C1 (configuration not stated),Potency,[1],inactive
same,outcome,[2],inactive
same,outcome,[8],inactive
same,outcome,[4],inactive
same,Potency,[5],inactive
same,outcome,[6],inactive
same,outcome,[7],inactive
same,outcome,[9],inactive
same,Potency,[10],inactive
Clc1cc(Cl)c(Cl)c(Cl)c1Cl,Potency,[1],inactive
same,outcome,[2],inactive
same,Potency,[3],inactive
same,outcome,[4],inactive
same,Potency,[5],inactive
same,outcome,[6],inactive
same,outcome,[7],inactive
same,outcome,[9],inactive
same,Potency,[10],inactive
C[n+]1ccccc1/C=N/O,Potency,[1],inactive
same,outcome,[2],inactive
same,Potency,[3],inactive
same,outcome,[4],inactive
same,Potency,[5],inactive
same,outcome,[6],inactive
same,outcome,[7],inactive
same,outcome,[9],inactive
same,Potency,[10],inactive
C[C@]12C=CC(=O)C=C1[C@@H](F)C[C@@H]1[C@@H]2[C@@H](O)C[C@@]2(C)[C@H]1CC[C@]2(O)C(=O)CO,Potency,[1],inactive
same,outcome,[2],inactive
same,outcome,[8],inactive
same,outcome,[4],inactive
same,Potency,[5],inactive
same,outcome,[7],inactive
N#Cc1cc(NC(=O)C(=O)O)c(Cl)c(NC(=O)C(=O)O)c1,Potency,[1],inactive
same,outcome,[2],inactive
same,Potency,[3],inactive
same,outcome,[4],inactive
same,Potency,[5],inactive
same,outcome,[7],inactive
NC(=O)CC[C@@H](N)C(=O)O,Potency,[1],inactive
same,outcome,[2],inactive
same,outcome,[8],inactive
same,outcome,[4],inactive
same,Potency,[5],inactive
same,outcome,[6],inactive
same,outcome,[7],inactive
same,Potency,[10],inactive
CNCCc1ccccn1,Potency,[1],inactive
same,outcome,[2],inactive
same,Potency,[3],inactive
same,outcome,[4],inactive
same,Potency,[5],inactive
same,outcome,[7],inactive
CCCCCCCCOCCC#N,Potency,[1],inactive
same,outcome,[2],inactive
same,outcome,[8],inactive
same,outcome,[4],inactive
same,Potency,[5],inactive
same,outcome,[7],inactive
same,outcome,[9],inactive
same,Potency,[10],inactive
CN(C)CCc1c[nH]c2ccc(C[C@H]3COC(=O)N3)cc12,Potency,[1],inactive
same,outcome,[2],inactive
same,Potency,[3],inactive
same,outcome,[4],inactive
same,Potency,[5],inactive
same,outcome,[6],inactive
same,outcome,[7],inactive
Cc1cccc(N)n1,Potency,[1],inactive
same,outcome,[2],inactive
same,Potency,[3],inactive
same,outcome,[4],inactive
same,Potency,[5],inactive
same,outcome,[6],inactive
same,outcome,[7],inactive
CCCCCCCCCCCCCC(=O)OCC,Potency,[1],inactive
same,outcome,[2],inactive
same,outcome,[8],inactive
same,Potency,[5],inactive
same,outcome,[7],inactive
same,outcome,[9],inactive
same,Potency,[10],inactive
NC[C@H]1O[C@H](O[C@H]2[C@H](O)[C@@H](O[C@H]3O[C@H](CO)[C@@H](O)[C@H](N)[C@H]3O)[C@H](N)C[C@@H]2N)[C@H](N)[C@@H](O)[C@@H]1O,"activity change, negative = cytotoxicity",[1],3.13% [at 15.8 µM]
same,"activity change, negative = cytotoxicity",[2],-1.43% [at 19 µM]
same,Potency,[3],inactive
same,"viability change, negative = cytotoxic",[4],2% [at 19 µM]
same,"activity change, negative = inhibition",[5],-4.17% [at 23.6 µM]
same,"viability change, negative = cytotoxic",[6],-10.3% [at 19 µM]
same,"activity change, negative = cytotoxicity",[7],-13.6% [at 19 µM]
C=C(C)C(=O)OCCCC,Potency,[1],inactive
same,outcome,[2],inactive
same,Potency,[3],inactive
same,outcome,[4],inactive
same,Potency,[5],inactive
same,outcome,[6],inactive
same,outcome,[7],inactive
O=C(O)Cc1c(Cl)ccc(Cl)c1Cl,Potency,[1],inactive
same,outcome,[2],inactive
same,outcome,[8],inactive
same,outcome,[4],inactive
same,Potency,[5],inactive
same,outcome,[6],inactive
same,outcome,[7],inactive
same,outcome,[9],inactive
same,Potency,[10],inactive
CC(C)(C)OC(=O)c1ccccc1C(=O)O,Potency,[1],inactive
same,outcome,[2],inactive
same,Potency,[3],inactive
same,outcome,[4],inactive
same,Potency,[5],inactive
same,outcome,[6],inactive
same,outcome,[7],inactive
same,outcome,[9],inactive
same,Potency,[10],inactive
C/C(=N\O)c1ccc(OCC(=O)N2CCCCC2)cc1,Potency,[1],inactive
same,outcome,[2],inactive
same,Potency,[3],3.76 µM (active)
same,outcome,[4],inactive
same,Potency,[5],12.3 µM (active)
same,outcome,[7],inactive
same,outcome,[9],inactive
same,Potency,[10],4.22 µM (active)
N=C(N)S(=O)O,Potency,[1],inactive
same,outcome,[2],inactive
same,Potency,[3],inactive
same,outcome,[4],inactive
same,Potency,[5],inactive
same,outcome,[6],inactive
same,outcome,[7],inactive
O=C1c2ccccc2C(=O)N1CO,Potency,[1],inactive
same,outcome,[2],inactive
same,Potency,[3],inactive
same,outcome,[4],inactive
same,Potency,[5],inactive
same,outcome,[6],inactive
same,outcome,[7],inactive
same,outcome,[9],inactive
same,Potency,[10],inactive
CC(C)OCCO,Potency,[1],inactive
same,outcome,[2],inactive
same,Potency,[3],inactive
same,outcome,[4],inactive
same,Potency,[5],inactive
same,outcome,[7],inactive
same,outcome,[9],inactive
same,Potency,[10],inactive
COc1cc(C(=O)NC2CCCNC2)cc(OC)c1OC (configuration not stated),Potency,[1],inactive
same,outcome,[2],inactive
same,Potency,[3],inactive
same,outcome,[4],inactive
same,Potency,[5],inactive
same,outcome,[6],inactive
same,outcome,[7],inactive
same,outcome,[9],inactive
same,Potency,[10],inactive
NNC(=O)OCc1ccccc1,Potency,[1],inactive
same,outcome,[2],inactive
same,Potency,[3],inactive
same,outcome,[4],inactive
same,Potency,[5],inactive
same,outcome,[6],inactive
same,outcome,[7],inactive
same,outcome,[9],inactive
COC(=O)c1c(C)cc(O)c(C)c1O,Potency,[1],inactive
same,outcome,[2],inactive
same,outcome,[8],inactive
same,Potency,[5],inactive
same,outcome,[6],inactive
same,outcome,[7],inactive
same,outcome,[9],inactive
